Assay results as given in article PMC5540273 (PLoS ONE, 2017).

Columns and labels:
Details in all cases: concentration: 1 μM, replicates: in singlicate; n = 1
NEK3 = system: NEK3
NEK4 = system: NEK4
NEK5 = system: NEK5
NEK6 = system: NEK6
NEK7 = system: NEK7
NEK9 = system: NEK9
NIK = system: T1, NIK
T1 construct: gene MAP3K14

NIM1 = system: T2, NIM1
T2 construct: gene MGC42105

NLK = system: NLK
OSR1 = system: T3, OSR1
T3 construct: gene OXSR1
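Further: KINOMEscan kinase panel screen.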

SMILES | %Inh (NEK3) | %Inh (NEK4) | %Inh (NEK5) | %Inh (NEK6) | %Inh (NEK7) | %Inh (NEK9) | %Inh (NIK) | %Inh (NIM1) | %Inh (NLK) | %Inh (OSR1)
CSc1nn2c(=O)cc(N3CCOCC3)nc2n1Cc1cccc(Cl)c1Cl [GSK2347225] | 1% | 0% | 18% | 17% | 37% | 47% | 0% | 21% | 21% | 6%
Cc1ccc(C)c(NC(=O)NCCNc2ccnc(Nc3ccc(F)cc3)n2)c1 [GSK1379878] | 0% | 0% | 3% | 0% | 0% | 9% | 10% | 0% | 0% | 0%
COc1ccc(NC(=O)Nc2ccc(C)c(-c3ccc(C(=O)Nc4ccncc4)cc3)c2)cc1 [GSK1398475] | 10% | 0% | 8% | 0% | 0% | 0% | 0% | 0% | 43% | 0%
CCn1c(-c2ccncc2)nc2cnccc21 [SB-735216] | 14% | 8% | 0% | 6% | 6% | 0% | 15% | 25% | 4% | 15%
CCc1nc(-c2cccc(N(C)S(=O)(=O)c3ccccc3)c2)c(-c2ccnc(Nc3ccc(N4CCN(C(C)=O)CC4)nc3)n2)s1 [GSK1645895] | 9% | 19% | 0% | 0% | 0% | 14% | 0% | 0% | 8% | 3%
Nc1nccc2scc(-c3ccc4c(c3)CCN4C(=O)Cc3cc(F)ccc3F)c12 [GSK2587663] | 0% | 9% | 6% | 0% | 0% | 4% | 0% | 18% | 2% | 5%
CC(C)N1CCC(n2cnc(-c3ccc(F)cc3)c2-c2ccnc(N)n2)CC1 [SB-223132] | 33% | 0% | 3% | 8% | 0% | 0% | 0% | 0% | 49% | 0%
CS(=O)(=O)CCNCc1ccc(-c2ccc3ncnc(Nc4ccc(OCc5ccccc5)c(Cl)c4)c3c2)o1.Cl [GW574783] | 0% | 5% | 0% | 0% | 0% | 0% | 100% | 0% | 12% | 0%
FC(F)(F)c1ccc(-c2nn3ncccc3c2-c2ccnc(Nc3cccc(C(F)(F)F)c3)n2)cc1 [GW828205] | 15% | 0% | 0% | 0% | 0% | 0% | 0% | 0% | 10% | 0%
CC(C)(C)OC(=O)NC1CCCN(c2cc(-c3ccc4c(N)n[nH]c4c3)nc(N)n2)C1 (centres unmarked) [GSK2286096] | 3% | 13% | 2% | 0% | 0% | 2% | 0% | 9% | 27% | 0%
COc1cc2c(Nc3cccc(NC(=O)c4ccccc4)c3)ncnc2cc1OCCCN1CCOCC1 [GSK223810] | 0% | 0% | 0% | 0% | 0% | 21% | 0% | 0% | 33% | 16%
Clc1ccc(-c2cc(-c3c[nH]nc3-c3ccccn3)ccn2)cc1 [GW681251] | 3% | 8% | 36% | 0% | 0% | 2% | 30% | 16% | 11% | 2%
Nc1nc(-c2ccccn2)c(-c2ccnc3ccccc23)s1 [GW548057] | 8% | 0% | 20% | 0% | 0% | 0% | 22% | 38% | 30% | 8%
Cn1ccc2ncnc(Oc3ccc(NC(=O)Nc4cccnc4)c(Cl)c3)c21 | 9% | 0% | 0% | 8% | 0% | 3% | 0% | 0% | 0% | 7%
COc1ccc(Nc2nccc(N3CCC(NC(=O)Nc4ccc5c(c4)OCO5)C3)n2)cc1 (centres unmarked) [GSK1379745] | 0% | 3% | 25% | 7% | 3% | 0% | 1% | 22% | 0% | 12%
CN1CCC(n2cnc(-c3ccc(F)cc3)c2-c2ccnc(NC3CCNCC3)n2)CC1 [SB-229482] | 9% | 0% | 0% | 12% | 1% | 21% | 0% | 54% | 52% | 0%
COC(=O)c1cccc(NC(=O)NCCNc2ccnc(Nc3ccc(F)cc3)n2)c1 [GSK1379883] | 0% | 0% | 17% | 0% | 0% | 11% | 9% | 0% | 0% | 4%
